Data published in PubChem BioAssay AID540335 (Broad Institute, 2011).
Out of some 1,300 compounds screened, about 270 (21%) were called active. The list is a sample of the results. Potency and affinity values are given separately. A number with no mark means an inactive call.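 How the source made its calls: active means dose-dependent rise or fall in viability, either side of zero, with half-maximal concentration at or below a set limit; inconclusive means flat curve at 30 to 70% viability loss, or poor fit; inactive means flat within 30% either way, or potency beyond limit.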

Experiment: proliferation inhibition in MITF-low A375 cells – cell-based, cherry-pick samples, set 2, counter-screen for MITF modulator project, dose response (AID 540335);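 further: A375 human melanoma cells which do not depend on MITF; 0% = median of neutral control wells and 100% = double that signal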
Settings: CellTiter-Glo ATP luminescence, 24 h; series mostly up to 35 µM; activity change, negative = decreased viability: at the top concentration

| Compound | activity change, negative = decreased viability [%] |
| --- | --- |
| CCn1c(=O)c([N+](=O)[O-])c(Cl)c2ccccc21 | 5.11 |
| COc1ccc(C(=O)/C=C/C(=O)N(CC(=O)NC2CCCCC2)Cc2cccs2)c(O)c1 | -2.13 |
| Cc1cnc(NC(=O)c2nn(C)cc2[N+](=O)[O-])s1 | 0.417 |
| Cn1cc(C(=O)N/N=C/c2c(O)ccc3ccccc23)ccc1=O | -38.1 |
| O=C(CSCC(=O)Nc1ccccc1)N/N=C/c1c(O)ccc2ccccc12 | -31.7 |
| CCc1ccccc1NC(=O)CN(C)C(=O)Cn1ncc(Cl)c(Cl)c1=O | 80.5 |
| COC(=O)c1ccc2c(c1O)C(=O)c1ccccc1C2=O | -37.2 |
| CC(=O)N(C)C1=C(N2CCOCC2)C(=O)c2ccccc2C1=O | -38 |
| CCN(CC)CCNC(=O)c1ccc(NC(=O)c2cn(-c3ccccc3)nc2-c2cccs2)cc1 | -38.3 |
| CCS(=O)(=O)c1ccc(N=Nc2ccc(O)c3ncccc23)c(OC)c1 | -34 |
| O=[N+]([O-])c1ccc(-n2nnnc2-c2ccccc2)c([N+](=O)[O-])c1 | 2.45 |
| CCN1CCN(c2ccc(S(=O)(=O)N3CCCCC3)cc2NC(=O)/C=C/c2ccc([N+](=O)[O-])cc2)CC1 | -9.5 |
| CCN1CCN(c2ccc(S(=O)(=O)N3CCCCC3)cc2NC(=O)/C=C/c2cccc(OC)c2OC)CC1 | -14.7 |
| O=C(N/N=C/c1ccc([N+](=O)[O-])s1)C(O)c1ccccc1 (stereo not drawn) | -11.8 |
| CC(/C=N/NC(=O)c1cc(-c2ccncc2)nc2ccccc12)=C\c1ccco1 | 14.4 |
| CN1CCN(C2=C(NS(=O)(=O)c3ccccc3)C(=O)c3ccccc3C2=O)CC1 | -10 |
| O=C1C(Nc2ccccc2)=C(N2CCCCC2)C(=O)c2ccccc21 | -22.7 |
| CCN1c2ccccc2NC2C1C(C(C)=O)C(=O)N2c1ccc(Cl)cc1 (stereo not drawn) | -2.02 |
| CCNC1=C(Cl)C(=O)c2ccccc2C1=O | -23.1 |
| COC1=C(Nc2ccc(O)cc2)C(=O)c2ccccc2C1=O | -34.3 |
| COC1=C(Nc2ccccc2)C(=O)c2ccccc2C1=O | -20.6 |
| C=CCNC1=C(Cl)C(=O)c2ccccc2C1=O | -14.5 |
| O=C(NC1=C(Nc2ccc(Cl)cc2)C(=O)c2ccccc2C1=O)c1ccccc1 | -34.3 |
| CCc1ccc(NC2=CC(=O)C(=O)c3ccccc32)cc1 | -32.6 |
| COc1ccc(C(=O)/C=C/C(=O)N(CC(=O)NC2CCCCC2)CC2CCCO2)c(O)c1 (stereo not drawn) | -33.5 |
| CC1=NNC(=O)/C1=C\c1cn(-c2ccccc2)nc1-c1ccc(F)cc1 | -11.5 |
| Cc1ccc(-c2c[n+](Cc3ccc(Cl)c(Cl)c3)c3n2CCC3)cc1 | -14.8 |
| COc1cc(/C=C/C(=O)c2ccc3c(c2)OCCO3)cc(Br)c1OCC(=O)N(C)C | 107 |
